HTT aggregate = reduces HttQ103-GFP aggregates in PC12 cells; PC12 HttQ103-GFP aggregates, Acumen cytometry, 40 h; Potency, µM (series often up to 46.1 µM), inactives show top-dose activity change, negative = inhibition, most hits filed as inhibitors; actives 1.1% (n = 220,000); AID 1688; also: potency is read from the fitted curve at half-maximal effect; % is scaled to controls: 0 for no effect and ±100 for the full control effect; nearly all actives have a fitted effect of over 60% in size
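Compounds (qHTS titration) were added to PC12 cells expressing an ecdysone-driven HTT exon 1 Q103–GFP fusion after induction with 100 nM tebufenozide. Aggregate formation was measured as GFP objects in cell lysates.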
HPGD block = inhibitors of human 15-hydroxyprostaglandin dehydrogenase (HPGD). P15428. purified HPGD, NADH fluorescence kinetic, PGE2 substrate. Potency, µM, without a hit: top-dose activity change, negative = inhibition, usual class: inhibitors. actives 4.3% (n = 150,000); active = well fitted inhibition curve with a large enough effect, not every such curve was filed as active; inconclusive = small, poorly fitted or top-dose-only effect, or another doubt; inactive = no such curve, though single readings can be large or run the other way; also: potency is read from the fitted curve at half-maximal effect; % is scaled to controls: 0 for no effect and ±100 for the full control effect
Target sequence (P15428 whole entry, looked up): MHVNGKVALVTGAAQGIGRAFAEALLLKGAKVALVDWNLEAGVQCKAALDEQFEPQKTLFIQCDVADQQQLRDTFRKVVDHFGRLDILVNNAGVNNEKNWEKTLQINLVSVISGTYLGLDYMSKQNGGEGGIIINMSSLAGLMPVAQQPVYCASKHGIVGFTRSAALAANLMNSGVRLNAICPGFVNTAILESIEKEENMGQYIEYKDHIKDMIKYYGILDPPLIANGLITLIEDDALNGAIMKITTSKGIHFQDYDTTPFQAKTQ
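20 nM HPGD preincubated 15 min at room temperature with compound in 50 mM Tris-HCl pH 8, 0.01% Tween 20. Started with 1 mM NAD+ and 30 uM prostaglandin E2; NADH fluorescence (360/450 nm) read 5 times over 30-s intervals, last minus first.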
PNC inhibitor = perinucleolar compartment assembly inhibition; PC3M PTB-GFP, PNC prevalence imaging, 16 h; hits give low values; activity change (PNC), negative = inhibition, % at 10 µM; actives 3.1% (n = 140,000);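 active = readout at or below -70, meaning at least 70% loss of cells showing the perinucleolar compartment, a nuclear body marking cancer cells; inconclusive = readout between -30 and a set limit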;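 also: plate controls were DMSO wells for no effect and camptothecin positive control wells for full effect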
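Compounds are pinned in duplicate onto adhered PC3M cells stably expressing GFP-tagged PTB and incubated 16 h at 37 C. Cells are then fixed, nuclei stained with Hoechst, and PNC-positive cells counted.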
HTT ATP protect = protects HTT-Q103 PC12 cells, measured by ATP; actives 0.14% (n = 230,000); PC12 HTT-Q103 induced, cytoprotection, ATP luminescence, 40 h; Potency, µM (doses to about 56.4 µM), for inactives: cytoprotection (ATP increase), actives largely listed as activators; also: potency is read from the fitted curve at half-maximal effect; % of control where 0% means no effect; nearly all actives have a fitted effect of over 45% in size
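Compounds were screened for protection of PC12 cells against cell death after tebufenozide induction (100 nM final) of mutant Huntingtin exon 1 (Q103) fused to GFP.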
ALDH1A1 inh = inhibitors of human aldehyde dehydrogenase 1A1; Purified ALDH1A1, NADH fluorescence, propionaldehyde substrate; actives 7.3% (n = 220,000); Potency, µM (top dose mostly 75.3 µM), inactives show at the highest dose activity, negative = inhibition, usual class: inhibitors; AID 1030; P00352; active = well fitted inhibition curve with a large enough effect, not every such curve was filed as active; inconclusive = small, poorly fitted or top-dose-only effect, or another doubt; inactive = no such curve, though single readings can be large or run the other way;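 also: potency is read from the fitted curve at half-maximal effect; plate controls were no enzyme wells and a reference inhibitor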
Target sequence (P00352 whole entry, looked up): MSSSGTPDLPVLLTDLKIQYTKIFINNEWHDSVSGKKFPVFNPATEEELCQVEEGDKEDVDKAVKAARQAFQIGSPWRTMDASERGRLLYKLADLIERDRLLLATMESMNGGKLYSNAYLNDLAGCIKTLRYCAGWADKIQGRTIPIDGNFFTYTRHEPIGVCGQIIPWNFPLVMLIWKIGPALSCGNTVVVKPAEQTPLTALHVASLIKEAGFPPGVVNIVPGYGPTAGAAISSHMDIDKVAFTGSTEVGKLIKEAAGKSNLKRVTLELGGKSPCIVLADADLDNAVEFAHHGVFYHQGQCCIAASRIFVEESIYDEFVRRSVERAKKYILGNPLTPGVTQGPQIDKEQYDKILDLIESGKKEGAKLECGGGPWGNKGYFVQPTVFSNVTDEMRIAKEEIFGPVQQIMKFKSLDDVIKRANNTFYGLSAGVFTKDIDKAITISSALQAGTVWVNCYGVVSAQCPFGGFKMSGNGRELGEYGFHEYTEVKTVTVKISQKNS
CBFb-RUNX1 inh = CBF-beta/RUNX1 interaction disruption | Q01196+Q13951 | AlphaScreen CBFb-His/RUNX1-biotin binding, biochemical | Potency, µM (series often up to 59.8 µM), inactives show at the top dose activity, negative = inhibition, hits mostly inhibitors | 230,000 tested, under 10 active | AID 1477; also: % of control where 0% means no effect
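AlphaScreen proximity signal reports loss of binding between His-tagged CBF-beta and biotin-labelled RUNX1, each at 30 nM. Proteins are pre-associated for 20 minutes, compounds added for 15 minutes, then beads for 90 minutes, all at ambient temperature.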
Active calls of the source: *; ? = inconclusive; · = no result given; [ ] = dose if it differs, or a comment. An excerpt weighted towards active compounds, which were near 11% of everything screened. Unless noted, calls follow the shape of the dose curve; as a rule, active = well fitted curve in the direction sought with a large enough effect; inconclusive = small, poorly fitted or top-dose-only effect, or another doubt; inactive = no such curve, though single readings can be large; an effect the other way counts as inactive or inconclusive.

SMILES	HTT aggregate	HPGD block	PNC inhibitor	HTT ATP protect	ALDH1A1 inh	CBFb-RUNX1 inh
Cn1c(=O)n2n(c1=O)[C@H]1[C@H](O)[C@H]3O[C@@H]3/C(=N/OCc3ccccc3)[C@@H]1CC2	·	·	·	?	12%[13.5 µM]	6%[13.1 µM]
COC(=O)c1ccc(N2C(=O)CC(N3CCOCC3)C2=O)cc1 (centres undefined)	-9%	-7%	?	-3%	28µM*	11%
Cc1cccc(-c2cc(=O)c3cc(Br)ccc3o2)c1	·	-9%	·	-58%[1.9 µM]	-1%	17%[21.7 µM]
C=C1C2c3ccccc3C(CC2(C)O[Si](C)(C)C)N1C(=O)OC (centres undefined)	·	-2%	·	1%[10 µM]	3%[13.5 µM]	-2%[13.1 µM]
CN1CCN(c2ncc3nc(-c4cc(F)cc(F)c4)c(=O)n(CCC#N)c3n2)CC1	·	·	·	-3%	?	·
Cc1ccc(S(=O)(=O)N[C@H]2COC(=O)[C@@H](C)COC(=O)C/C=C\[C@H]2C)cc1	·	·	·	-13%[10 µM]	5%[13.5 µM]	12%[13.1 µM]
Cc1ccccc1Cn1c(CN2CCc3ccccc3C2)nc2c1c(=O)n(C)c(=O)n2C	-1%	-1%	-10	6%[10 µM]	32µM*	-9%
CCC(c1nnnn1CCOC)N(Cc1cc2cc(C)c(C)cc2[nH]c1=O)CC1CCCO1 (centres undefined)	25%	-6%	23	-17%	-16%	-2%
Oc1ccc(NCc2ccccc2OCc2ccccc2)cc1	17%	14µM*	0	·	5.6µM*	·
O=C(NCc1cccs1)c1ccncc1	-24%	1%	14	4%[0.074 µM]	-1%	10%
CC(NC(=O)C(=O)NCCC1=CCCCC1)c1ccccc1 (centres undefined)	3%	-6%	49	23%[10 µM]	3%	4%
O=S(=O)(NCCC1=CCCCC1)c1cccc(S(=O)(=O)N2CCOCC2)c1	-26%	·	10	8%[10 µM]	10µM*	0%
Cc1cc(NC(=O)CSc2n[nH]c(-c3cccs3)n2)no1	24%	14µM*	?	-3%	5%	1%
CCCNC(=O)COC(=O)c1ccc(Cl)c(S(=O)(=O)N2CCCC2)c1	10%[9.22 µM]	-16%	15	20%	7.9µM*	-8%
C(#CCN1CCCC1)CC(c1ccccc1)c1ccccc1	-11%[9.22 µM]	·	·	-1%[10 µM]	?	-2%
C/C(Cl)=C\Cn1c(O)c(N=NC(N)=S)c2cc(Br)ccc21	20%[9.22 µM]	·	·	-21%[10 µM]	0.45µM*	?
COC(=O)CCCC(=O)O	·	-6%	·	-6%[10 µM]	3%[13.5 µM]	·
O=C(CSc1nnc(-c2ccc(F)cc2)o1)N1CCN(C(=O)c2ccco2)CC1	35%[9.22 µM]	-3%	-14	-12%[10 µM]	-11%	4%
O=C(NC1CCCc2ccccc21)C1CCN(C(=O)c2sccc2-n2cccc2)CC1 (centres undefined)	-12%	1%	8	-2%	1µM*	3%
COc1ccc2[nH]cc(CCNc3ncncc3-c3ccccc3C(F)(F)F)c2c1	·	·	·	-82%	-7%	·
CCOC(=O)/C(C#N)=C/c1cc(C)n(-c2ccc(C)cc2)c1C	-4%[9.22 µM]	-14%	-10	-43%	11µM*	-1%
Cc1ccc(S(=O)(=O)CCCS(=O)(=O)c2ccc(C)cc2)cc1	-9%	6%	57	-17%	?	2%
CCOc1ccc(Br)cc1S(=O)(=O)Nc1cccc(S(=O)(=O)N(C)C)c1	8%	-7%	-26	23%[10 µM]	20µM*	3%
COc1cc(NS(=O)(=O)c2ccc(NC(=S)NC(=O)c3sc4ccccc4c3Cl)cc2)ncn1	-11%	-16%	?	6%[10 µM]	22µM*	-1%
COc1ccc(CN=C2NN=C(c3ccccc3)CS2)cc1	-8%	·	·	4%	4.5µM*	-23%
SMILES	HTT aggregate	HPGD block	PNC inhibitor	HTT ATP protect	ALDH1A1 inh	CBFb-RUNX1 inh
O=C(O)CC(Sc1n[nH]c(=S)s1)C(=O)O (centres undefined)	-8%[9.22 µM]	·	·	-12%[10 µM]	13µM*	24%
CC1=NN(C(=O)COc2ccccc2)C(O)(c2cccnc2)C1 (centres undefined)	5%[9.22 µM]	·	·	-7%[10 µM]	5%	-2%
CO/N=C/C1CCN(c2ncc(C(F)(F)F)cc2Cl)C1=O (centres undefined)	?	·	·	-10%	32µM*	-1%
CC(C)OC(=O)c1c(NC(=O)Cn2cnc([N+](=O)[O-])n2)sc2c1CCCC2	-2%	-27%	?	3%[10 µM]	13µM*	8%
O=C(O)c1cc(-c2ccc(/C=C3/SC(=S)N(Cc4ccccc4)C3=O)o2)ccc1Cl	-2%	·	·	24%	0.089µM*	?
c1ccc(Cc2nnc3sc(-c4cccnc4)nn23)cc1	-20%	14µM*	?	26%	11µM*	6%
O=C(Nc1ccccc1)C1=C[C@H](C2CCCCC2)C[C@H](OCc2ccc(CO)cc2)O1	-5%[9.22 µM]	·	·	0%[10 µM]	1%	12%
O=c1c(-c2ccccc2)nc2cncnc2n1Cc1ccc(F)cc1	·	?	·	5%	?	·
COc1ccc(C2CC(c3ccccc3)Oc3c(C)ccc(C(C)C)c32)cc1 (centres undefined)	·	·	·	·	·	-6%
OCCC1CN(Cc2cccn2-c2cccnc2)CCN1Cc1ccc(F)cc1 (centres undefined)	15%[9.22 µM]	·	·	25%[10 µM]	4%	-1%
O=S(=O)(c1cccs1)N1CCN(CC(O)COc2cccc(Br)c2)CC1 (centres undefined)	?	-2%	-15	5%	20µM*	-1%
O=S(=O)(NCC(O)COCc1ccco1)c1cccs1 (centres undefined)	15%[9.22 µM]	-8%	?	-2%	7.9µM*	-17%
Cc1ccc2c(c1)c(N=O)c(O)n2Cc1ccc(Cl)cc1	?	·	·	15%[10 µM]	-7%	2%
Cc1ccc(/C=N/N2CCN(Cc3ccc(Cl)cc3)CC2)o1	16%[9.22 µM]	-35%	-24	-13%	7.9µM*	-2%
Cc1csc2ncc(C(=O)Nc3ccc4c(c3)OCCO4)c(=O)n12	15%	99%	35	-8%[10 µM]	8.9µM*	6%
CN(Cc1c(F)cccc1Cl)c1ccc(S(=O)(=O)N2CCOCC2)cn1	3.5µM*	14%	?	-42%	?	-2%
Cc1cccc(NC(=O)C2CC(=O)n3cnnc3S2)c1 (centres undefined)	4%	10µM*	12	-30%	0.71µM*	4%
O=C(Nc1nccs1)c1sc2ccccc2c1Cl	?	13µM*	18	-34%[10 µM]	-2%	9%
S=C(NCc1ccccc1)NCc1ccc2c(c1)OCO2	12%	16µM*	?	13%[1.9 µM]	?	2%
C[C@H](CN(C)C)C(=O)c1ccccc1C(=O)O	·	-10%	·	20%[10 µM]	-2%[13.5 µM]	·
Cc1cccc2cc(CN(CCCN(C)C)C(=S)NCCc3ccccc3)c(=O)[nH]c12	1%[9.22 µM]	·	·	14%[10 µM]	6%	3%
CC(=O)NNc1ncnc2c1cnn2-c1ccccc1	-2%	·	·	-18%	-1%	-17%
O=C(Nc1ccc(N2CCCC2)c(Cl)c1)c1ccco1	-11%	-16%	9	-95%	?	-22%

Compound activity from PubChem.
